Inconclusive results are not listed. The source made the active and inactive calls. How the source made its calls, unless noted: active means hit-call score of the fitted dose curve at least 0.9, where 1 is the maximum; inconclusive means response in the unintended direction; inactive means score below 0.9.
Columns and labels:
[1] = biological target: Estrogen receptor (Homo sapiens) (UniProt P03372); assay: CCTE_Deisenroth_AIME_384WELL_LUC_Active: CCTE's 384-well Estrogen Receptor Transactivation Assay with AIME metabolic competence (ERTA luciferase; metabolism positive), Deisenroth Lab (AID 2284030)
Chain of Estrogen receptor (Homo sapiens) (P03372 whole entry, looked up): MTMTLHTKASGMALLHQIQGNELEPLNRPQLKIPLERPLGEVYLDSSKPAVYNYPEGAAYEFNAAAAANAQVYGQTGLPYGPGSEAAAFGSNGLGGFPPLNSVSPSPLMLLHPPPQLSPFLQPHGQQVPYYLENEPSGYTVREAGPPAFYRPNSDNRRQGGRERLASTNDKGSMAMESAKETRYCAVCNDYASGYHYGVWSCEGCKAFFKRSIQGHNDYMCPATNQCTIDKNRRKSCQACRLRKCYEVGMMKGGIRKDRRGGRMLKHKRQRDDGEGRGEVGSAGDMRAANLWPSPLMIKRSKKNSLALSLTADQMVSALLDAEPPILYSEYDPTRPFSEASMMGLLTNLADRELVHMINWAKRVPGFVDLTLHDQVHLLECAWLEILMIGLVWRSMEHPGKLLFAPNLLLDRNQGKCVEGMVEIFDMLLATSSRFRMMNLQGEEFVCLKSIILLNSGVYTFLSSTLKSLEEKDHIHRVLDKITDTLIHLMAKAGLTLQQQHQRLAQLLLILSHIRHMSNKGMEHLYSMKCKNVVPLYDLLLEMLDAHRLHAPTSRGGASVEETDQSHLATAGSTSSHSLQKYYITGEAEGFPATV
Method in brief: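 Readout: bioluminescent luciferase induction in VM7Luc4E2 cells 24 hour after receiving medium from a 2 h rat hepatic S9 (induced, alginate microsphere) metabolism step. Concentrations 0.002 - 200 uM; activity scaled to 17beta-estradiol positive control.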

[2] = CCTE_Deisenroth_AIME_384WELL_CTox_Active: Cytotoxicity Assessment (CTOX) in CCTE's 384-well Estrogen Receptor Transactivation Assay with AIME metabolic competence (metabolism positive), Deisenroth Lab (AID 2284037);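 further: chemicals first conditioned 2 h by alginate-bound induced rat liver S9 before cells; activity means signal loss indicating cell death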
Method in brief: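 VM7Luc4E2 breast cells received medium pre-incubated 2 h with chemical over alginate microspheres holding induced male Sprague Dawley rat liver S9; viability read 24 h later by protease-substrate fluorescence. Loss of signal, bidirectional fit, 0.002–200 uM.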

[3] = biological target: Estrogen receptor (Homo sapiens) (UniProt P03372); assay: CCTE_Deisenroth_AIME_384WELL_LUC_Inactive: CCTE's 384-well Estrogen Receptor Transactivation Assay without AIME metabolic competence (ERTA luciferase; metabolism negative), Deisenroth Lab (AID 2284038);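 further: hits raise estrogen receptor luciferase signal so potencies reflect agonists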
Method in brief: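 VM7Luc4E2 ER transactivation, luciferase bioluminescence after 24 h, using medium pre-incubated 2 h with S9-free alginate microspheres. Concentrations 0.002–200 uM; gain of signal fitted relative to 17beta-estradiol.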

[4] = biological target: Estrogen receptor (Homo sapiens) (UniProt P03372); assay: CCTE_Deisenroth_AIME_384WELL_LUC_Shift: CCTE's 384-well Estrogen Receptor Transactivation Assay with AIME metabolic competence data shift (ERTA luciferase; difference in metabolism positive and negative), Deisenroth Lab (AID 2284041; active means hit-call score of the fitted dose curve at least 0.9, where 1 is the maximum; inactive means score below 0.9;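 further: shift is response with S9 minus without S9 so positive means metabolism raised ER signal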)
Method in brief: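 Here, parent compounds undergo 2 h phase I metabolism by PB/BNF-induced rat S9 before 24 h transactivation in VM7Luc4E2 cells; the curve models S9-positive minus S9-negative response over a 10-point series.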

[5] = CCTE_Deisenroth_AIME_384WELL_CTox_Inactive: Cytotoxicity Assessment (CTOX) in CCTE's 384-well Estrogen Receptor Transactivation Assay without AIME metabolic competence (metabolism negative), Deisenroth Lab (AID 2284039);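 further: cell viability via live-cell protease substrate cleaved to fluorescent probe; cells exposed 24 h to medium preincubated 2 h with alginate-water beads without S9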
Method in brief: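 VM7Luc4E2 human breast cells received conditioned medium from a 2 h incubation of chemical with alginate-water microspheres (no S9), then were exposed 24 h. Viability was read as protease-substrate cleavage to a fluorescent probe; loss of signal was fitted bidirectionally over 0.002–200 uM.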

[6] = CCTE_Shafer_MEA_dev_firing_rate_mean: CCTE's Neural Network Formation Assay for Mean Firing Rate, Shafer Lab (AID 2284031; active means hit-call score of the fitted dose curve at least 0.9, where 1 is the maximum; inactive means score below 0.9)
Method in brief: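 Steps: seed rat cortical cells (1.5 x 10^5/well) with laminin on PEI-coated MEA; dose day 0; record DIV 5/7/9/12, full media and compound exchange after DIV 5 and 9 recordings; compute well-mean firing rate AUC.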

[7] = CCTE_Shafer_MEA_dev_per_burst_spike_percent: CCTE's Neural Network Formation Assay for Percent of Spikes in a Burst, Shafer Lab (AID 2284032; active means hit-call score of the fitted dose curve at least 0.9, where 1 is the maximum; inactive means score below 0.9)
Method in brief: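 Value is trapezoidal AUC over recordings on days 5, 7, 9 and 12 of the well-mean fraction of spikes falling in single-electrode bursts; rat cortical cultures exposed continuously from plating, treatment renewed DIV 5 and 9, fitted downward against DMSO.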

[8] = CCTE_Shafer_MEA_dev_active_electrodes_number: CCTE's Neural Network Formation Assay for Number of Active Electrodes, Shafer Lab (AID 2284040)
Method in brief: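 Counts electrodes per well firing at least 5 spikes/min, recorded on days 5, 7, 9 and 12 in rat cortical cultures dosed continuously from plating (treatment refreshed DIV 5, 9). Value is the area under the curve over recordings, fitted downward relative to DMSO.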

[9] = CCTE_Shafer_MEA_dev_burst_rate: CCTE's Neural Network Formation Assay for Burst Rate, Shafer Lab (AID 2284042; active means hit-call score of the fitted dose curve at least 0.9, where 1 is the maximum; inactive means score below 0.9)
Method in brief: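 Rat primary cortical cultures on PEI/laminin MEA; compound from plating, re-dosed at DIV 5, 9 media change. Single-electrode bursts/recording length, well mean of active electrodes; AUC over DIV 5–12 recordings; loss-of-signal vs DMSO.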

[10] = CCTE_Shafer_MEA_dev_bursting_electrodes_number: CCTE's Neural Network Formation Assay for Number of Bursting Electrodes, Shafer Lab (AID 2284043);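 on AC50: potency is for loss of bursting electrodes relative to DMSO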
Method in brief: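 Counted: electrodes with burst rate ≥1 per 2 min in each well. Cells: primary rat cortex, 1.5 x 10^5/well, on 16-electrode MEA wells. Exposure: DIV 0–12, compound renewed DIV 5 and 9. Recording days 5, 7, 9, 12; AUC vs DMSO baseline.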

[11] = CCTE_Shafer_MEA_dev_per_burst_interspike_interval: CCTE's Neural Network Formation Assay for Burst Interspike Interval, Shafer Lab (AID 2284044; active means hit-call score of the fitted dose curve at least 0.9, where 1 is the maximum; inactive means score below 0.9)
Method in brief: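 Readout is the average time between spikes inside single-electrode bursts, taken as a well mean across bursting electrodes. Cortical neurons from rat developed networks on MEA plates under continuous 12-day exposure; recordings on days 5, 7, 9 and 12 were integrated by trapezoidal AUC.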

[12] = CCTE_Shafer_MEA_dev_burst_duration_mean: CCTE's Neural Network Formation Assay for Mean Burst Duration, Shafer Lab (AID 2284045; active means hit-call score of the fitted dose curve at least 0.9, where 1 is the maximum; inactive means score below 0.9)
Method in brief: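 Network-formation assay in primary rat cortical neurons; treatment spans twelve days of development. Mean burst duration per well is integrated by trapezoidal AUC and fitted in the loss-of-signal direction against DMSO baseline.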

[13] = CCTE_Shafer_MEA_dev_interburst_interval_mean: CCTE's Neural Network Formation Assay for Mean Interburst Interval, Shafer Lab (AID 2284046; active means hit-call score of the fitted dose curve at least 0.9, where 1 is the maximum; inactive means score below 0.9;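 further: well-mean interburst interval of bursting electrodes as AUC over four recording days; curve fitted for decrease in interburst interval relative to DMSO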)
Method in brief: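 Rat cortical neurons, 1.5 x 10^5 cells/well, 48-well MEA; compound from day 0 through DIV 12, media and treatment renewed DIV 5/9. Recordings DIV 5, 7, 9, 12; well-mean interburst interval → trapezoidal AUC, loss direction vs DMSO.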

[14] = CCTE_Shafer_MEA_dev_inter_network_spike_interval_mean: CCTE's Neural Network Formation Assay for Mean Inter-network Spike Interval, Shafer Lab (AID 2284047; active means hit-call score of the fitted dose curve at least 0.9, where 1 is the maximum; inactive means score below 0.9)
Method in brief: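 Primary rat cortical neurons on PEI-coated 48-well MEAs (16 electrodes/well) were exposed from plating day 0 to DIV 12, with dosing renewed at DIV 5 and 9. Recordings at DIV 5, 7, 9, 12 were collapsed by trapezoidal AUC, loss-of-signal fit vs DMSO.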

For `CC(C)(C)C1CCC(O)CC1` (centres undefined), the outcome [1] was “inactive”, the outcome [2] was “inactive” and the outcome [3] was “inactive”. For the same compound, the outcome [4] was “inactive”.
In the case of `CCCC[N+](C)(CCCC)CCCC`, the outcome [1] is reported as “inactive”, the outcome [5] is reported as “inactive” and the outcome [4] is reported as “inactive”.
For `CCCCCCCCCCCCOCCOS(=O)(=O)O`, the AC50 [2] was 147 µM (active), the AC50 [5] was 107 µM (active) and the outcome [4] was “inactive”.
For `O=C(OCc1ccccc1)c1ccccc1O`, the outcome [1] was “inactive”, the outcome [2] was “inactive” and the AC50 [3] was 46.4 µM (active). For the same compound, the AC50 [4] was 37.2 µM (active).
For `CCC(=O)OC(C)(C)C1CC=C(C)CC1` (centres undefined), the outcome [3] was “inactive” and the outcome [4] was “inactive”.
With `[O-]/[N+](=N\O)c1ccccc1` the AC50 [1] was 72.8 µM (active), the AC50 [3] was 59 µM (active) and the AC50 [4] was 81 µM (active).
With `CCCCOCCOCCOCCO` the outcome [1] was “inactive”, the outcome [3] was “inactive” and the outcome [4] was “inactive”.
For `COc1ccc2[nH]cc(CCNC(C)=O)c2c1`, the outcome [1] was “inactive”, the outcome [2] was “inactive” and the outcome [3] was “inactive”. The outcome [4] was “inactive”.
In the case of `CCCCC(CC)COC(=O)COc1ccc(Cl)cc1C` (centres undefined), the outcome [6] is reported as “inactive”, the outcome [7] is reported as “inactive” and the outcome [8] is reported as “inactive”. The outcome [9] was “inactive”, the outcome [10] was “inactive” and the outcome [11] was “inactive”. The outcome [12] was “inactive”, the outcome [13] was “inactive” and the outcome [14] was “inactive”.
With `O=C1OC2(c3ccc(O)cc3Oc3cc(O)ccc32)c2ccccc21` the outcome [3] was “inactive” and the outcome [4] was “inactive”.
In the case of `C=CC(C)CCCC(C)(C)O` (centres undefined), the outcome [1] is reported as “inactive”, the outcome [3] is reported as “inactive” and the outcome [5] is reported as “inactive”. For the same compound, the outcome [4] was “inactive”.
For `CC(C)Cc1ccc(C(C)C(=O)O)cc1` (centres undefined), the outcome [6] was “inactive”, the outcome [7] was “inactive” and the outcome [8] was “inactive”. For the same compound, the outcome [9] was “inactive”, the AC50 [10] was 2.98 µM (active) and the outcome [11] was “inactive”. The outcome [12] was “inactive”, the AC50 [13] was 0.962 µM (active) and the outcome [14] was “inactive”.
With `CN(C)C(=O)Nc1ccccc1` the outcome [1] was “inactive”, the outcome [3] was “inactive” and the outcome [5] was “inactive”. For the same compound, the outcome [4] was “inactive”.
In the case of `CC(CCO)CC(C)(C)C` (centres undefined), the outcome [1] is reported as “inactive”, the outcome [2] is reported as “inactive” and the outcome [3] is reported as “inactive”. For the same compound, the outcome [5] was “inactive” and the outcome [4] was “inactive”.
